Source: PubChem BioAssay AID1159580 (chemical genetic matrix, 2015)
Where “and” joins values, the source holds several entries; their conditions need not be identical. Identical values can stand only once. Hit rate of the full screen: of about 5,500 compounds, about 2,000 (36%) were called active. About 18% were inconclusive and are not listed. No stated cut-off is given here; in the data, active means normalized growth mostly below about 0.91 (no sharp cut-off); inconclusive means no clear call, values can overlap the other calls; inactive means mostly above about 0.92. Some of the results follow.

Test: chemical genetic growth profiling, strain panel (AID 1159580);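 further: tested at 20 µM; growth read once vehicle control cultures reached saturation at 30 °C; 1 = growth at the plate median or of vehicle wells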
Settings: growth OD

Measured: normalized growth

O=C1c2ccccc2C(=O)C1c1ccccc1
inactive: S. cerevisiae deletion strains, locus YKL085W, strain MDH1 (second series), stronger effect = lower value 0.994 | S. cerevisiae deletion strains, locus YKL085W, strain MDH1, stronger effect = lower value 0.994 | S. cerevisiae deletion strains, locus YKL160W, strain elf1, stronger effect = lower value 1 | S. cerevisiae deletion strains, locus YKL190W, strain CNB1, stronger effect = lower value 1 | S. cerevisiae deletion strains, locus YKR001C, strain vps1, stronger effect = lower value 1.01 | S. cerevisiae deletion strains, locus YKR026C, strain gcn3, stronger effect = lower value 0.976 | S. cerevisiae deletion strains, locus YKR091W, strain srl3, stronger effect = lower value 0.997 | S. cerevisiae deletion strains, locus YLL001W, strain dnm1, stronger effect = lower value 1 | S. cerevisiae deletion strains, locus YLL026W, stronger effect = lower value 0.993 | S. cerevisiae deletion strains, locus YLL041C, strain sdh2, stronger effect = lower value 1 | S. cerevisiae deletion strains, locus YLR027C, strain aat2, stronger effect = lower value 0.998 | S. cerevisiae deletion strains, locus YLR039C, strain RIC1, stronger effect = lower value 0.983 and 0.913 | S. cerevisiae deletion strains, locus YLR058C, strain SHM2, stronger effect = lower value 1.01 | S. cerevisiae deletion strains, locus YLR085C, strain ARP6, stronger effect = lower value 0.972 | S. cerevisiae deletion strains, locus YLR102C, strain apc9, stronger effect = lower value 1.01 | S. cerevisiae deletion strains, locus YLR113W, strain HOG1, stronger effect = lower value 0.934 | S. cerevisiae deletion strains, locus YLR221C, strain rsa3, stronger effect = lower value 1 | S. cerevisiae deletion strains, locus YLR258W, strain gsy2, stronger effect = lower value 1.02 | S. cerevisiae deletion strains, locus YLR262C, strain YPT6 (second series), stronger effect = lower value 1 | S. cerevisiae deletion strains, locus YLR262C, strain YPT6, stronger effect = lower value 0.967 and 0.909 | S. cerevisiae deletion strains, locus YLR268W, strain sec22, stronger effect = lower value 1.03 | S. cerevisiae deletion strains, locus YLR320W, strain mms22, stronger effect = lower value 1.01 | S. cerevisiae deletion strains, locus YLR330W, strain CHS5, stronger effect = lower value 0.999 | S. cerevisiae deletion strains, locus YLR342W, strain FKS1 (second series), stronger effect = lower value 1.01 | S. cerevisiae deletion strains, locus YLR342W, strain FKS1, stronger effect = lower value 0.998 | S. cerevisiae deletion strains, locus YLR357W, strain rsc2, stronger effect = lower value 1.03 | S. cerevisiae deletion strains, locus YLR370C, strain arc18, stronger effect = lower value 1 | S. cerevisiae deletion strains, locus YLR371W, strain rom2, stronger effect = lower value 1.01 | S. cerevisiae deletion strains, locus YLR384C, strain iki3, stronger effect = lower value 1 | S. cerevisiae deletion strains, locus YLR418C, strain cdc73, stronger effect = lower value 0.98 | S. cerevisiae deletion strains, locus YML016C, strain PPZ1, stronger effect = lower value 1 | S. cerevisiae deletion strains, locus YML032C, strain rad52, stronger effect = lower value 1.01 | S. cerevisiae deletion strains, locus YML094W, strain GIM5, stronger effect = lower value 0.945 | S. cerevisiae deletion strains, locus YML120C, strain ndi1, stronger effect = lower value 1.01 | S. cerevisiae deletion strains, locus YML124C, strain tub3, stronger effect = lower value 1.01 | S. cerevisiae deletion strains, locus YMR058W, strain fet3, stronger effect = lower value 0.999 | S. cerevisiae deletion strains, locus YMR078C, strain ctf18, stronger effect = lower value 1.01 | S. cerevisiae deletion strains, locus YMR125W, strain sto1, stronger effect = lower value 0.995 | S. cerevisiae deletion strains, locus YMR129W, stronger effect = lower value 0.992 | S. cerevisiae deletion strains, locus YMR205C, strain PFK2, stronger effect = lower value 1.01 | S. cerevisiae deletion strains, locus YMR219W, strain ESC1, stronger effect = lower value 0.954 | S. cerevisiae deletion strains, locus YMR223W, strain ubp8, stronger effect = lower value 1 | S. cerevisiae deletion strains, locus YMR231W, strain pep5, stronger effect = lower value 1 | S. cerevisiae deletion strains, locus YMR263W, strain SAP30, stronger effect = lower value 1.01 | S. cerevisiae deletion strains, locus YMR307W, strain GAS1, stronger effect = lower value 1.01 | S. cerevisiae deletion strains, locus YNL067W, strain RPL9B, stronger effect = lower value 0.999 | S. cerevisiae deletion strains, locus YNL071W, strain lat1, stronger effect = lower value 1 | S. cerevisiae deletion strains, locus YNL128W, strain TEP1, stronger effect = lower value 1.02 | S. cerevisiae deletion strains, locus YNL153C, strain GIM3, stronger effect = lower value 0.996 and 0.979 | S. cerevisiae deletion strains, locus YNL183C, strain NPR1, stronger effect = lower value 0.939 | S. cerevisiae deletion strains, locus YNL209W, strain ssb2, stronger effect = lower value 1.01 | S. cerevisiae deletion strains, locus YNL233W, strain BNI4, stronger effect = lower value 1 | S. cerevisiae deletion strains, locus YNL248C, strain rpa49, stronger effect = lower value 1 | S. cerevisiae deletion strains, locus YNL250W, strain rad50, stronger effect = lower value 0.989 | S. cerevisiae deletion strains, locus YNL271C, strain bni1, stronger effect = lower value 1 | S. cerevisiae deletion strains, locus YNL298W, strain CLA4 (second series), stronger effect = lower value 0.968 | S. cerevisiae deletion strains, locus YNL298W, strain CLA4, stronger effect = lower value 0.994 | S. cerevisiae deletion strains, locus YNL307C, strain MCK1, stronger effect = lower value 1 | S. cerevisiae deletion strains, locus YNL322C, strain KRE1 (second series), stronger effect = lower value 1 | S. cerevisiae deletion strains, locus YNL322C, strain KRE1, stronger effect = lower value 1 and 0.969 | S. cerevisiae deletion strains, locus YNR030W, strain Alg12, stronger effect = lower value 0.969 | S. cerevisiae deletion strains, locus YNR049C, strain mso1, stronger effect = lower value 0.998 | S. cerevisiae deletion strains, locus YNR052C, strain pop2, stronger effect = lower value 1.01 | S. cerevisiae deletion strains, locus YOL006C, strain TOP1, stronger effect = lower value 0.964 | S. cerevisiae deletion strains, locus YOL012C, strain htz1 0.826 | S. cerevisiae deletion strains, locus YOL147C, strain pex11, stronger effect = lower value 1.01 | S. cerevisiae deletion strains, locus YOR001W, strain rrp6, stronger effect = lower value 1.01 | S. cerevisiae deletion strains, locus YOR061W, strain CKA2, stronger effect = lower value 1 | S. cerevisiae deletion strains, locus YOR069W, strain VPS5, stronger effect = lower value 1 | S. cerevisiae deletion strains, locus YOR070C, strain gyp1, stronger effect = lower value 0.996 | S. cerevisiae deletion strains, locus YOR080W, strain dia2, stronger effect = lower value 1 | S. cerevisiae deletion strains, locus YOR083W, strain WHI5, stronger effect = lower value 0.999 | S. cerevisiae deletion strains, locus YOR106W, strain vam3, stronger effect = lower value 1.01 | S. cerevisiae deletion strains, locus YOR136W, strain idh2, stronger effect = lower value 1.01 | S. cerevisiae deletion strains, locus YOR144C, strain elg1, stronger effect = lower value 1 | S. cerevisiae deletion strains, locus YOR184W, strain ser1, stronger effect = lower value 1.02 | S. cerevisiae deletion strains, locus YOR231W, strain MKK1, stronger effect = lower value 0.992 | S. cerevisiae deletion strains, locus YOR265W, strain rbl2, stronger effect = lower value 0.995 | S. cerevisiae deletion strains, locus YOR270C, strain vph1, stronger effect = lower value 1.01 | S. cerevisiae deletion strains, locus YOR290C, strain snf2, stronger effect = lower value 0.997 | S. cerevisiae deletion strains, locus YOR316C, strain cot1, stronger effect = lower value 1.01 | S. cerevisiae deletion strains, locus YPL051W, strain arl3, stronger effect = lower value 1 | S. cerevisiae deletion strains, locus YPL055C, strain LGE1, stronger effect = lower value 1 and 0.972 | S. cerevisiae deletion strains, locus YPL078C, strain atp4, stronger effect = lower value 1 | S. cerevisiae deletion strains, locus YPL106C, strain sse1, stronger effect = lower value 1.01 | S. cerevisiae deletion strains, locus YPL240C, strain hsp82, stronger effect = lower value 1 | S. cerevisiae deletion strains, locus YPL256C, strain CLN2, stronger effect = lower value 0.917 | S. cerevisiae deletion strains, locus YPR119W, strain clb2, stronger effect = lower value 1.01 | S. cerevisiae deletion strains, locus YPR135W, strain CTF4, stronger effect = lower value 0.934 | S. cerevisiae deletion strains, locus YPR141C, strain kar3, stronger effect = lower value 0.987 | S. cerevisiae deletion strains, locus YPR163C, strain tif3, stronger effect = lower value 1.01 | S. cerevisiae deletion strains, locus YPR167C, strain met16, stronger effect = lower value 1.01 | S. cerevisiae deletion strains, strain wtn01, stronger effect = lower value 1.01 | S. cerevisiae strains, strain wild type, stronger effect = lower value 0.999 and 0.961
active: S. cerevisiae deletion strains, locus YLR058C, strain SHM2 (second series), stronger effect = lower value 0.932 | S. cerevisiae deletion strains, locus YPL241C, strain CIN2, stronger effect = lower value 1.21 [resistant]
